# Several values for one entry are separate records, joined by “and”; a condition that tells them apart may be missing. Equal entries are not always repeated. This is part of a sample that, as a whole, favours compounds with a hit. Of some 83,000 tested, about 20% had one in any assay.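 Negative percent growth values reflect cell death: -40 means 40% of the cells present at the start died, and -100 means all died.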 Activity calls are given as the source filed them. Rule for the calls: active = growth percent below 10; inactive = the rest.
# Key:
# Assay in all cases: NCI-60 one-dose screen, 48 h (100 = growth as untreated, 0 = no growth, -100 = all killed)
# [1] = tested on: RPMI-8226 leukemia; settings: 10 µM
# [2] = tested on: OVCAR-8 ovarian; settings: 10 µM unless noted
# [3] = tested on: OVCAR-5 ovarian; settings: 10 µM unless noted
# [4] = tested on: OVCAR-4 ovarian; settings: 10 µM unless noted
# [5] = tested on: SK-OV-3 ovarian; settings: 10 µM
# [6] = tested on: IGROV1 ovarian; settings: 10 µM unless noted
# [7] = tested on: OVCAR-3 ovarian; settings: 10 µM unless noted
# [8] = tested on: HS 578T breast; settings: 10 µM unless noted
# [9] = tested on: NCI/ADR-RES ovarian; settings: 10 µM unless noted
# [10] = tested on: T-47D breast; settings: 10 µM
# [11] = tested on: BT-549 breast; settings: 10 µM unless noted
# [12] = tested on: SW-620 colon; settings: 10 µM unless noted
# [13] = tested on: MCF7 breast; settings: 10 µM unless noted
# [14] = tested on: HCT-116 colon; settings: 10 µM unless noted
# [15] = tested on: HCC-2998 colon; settings: 10 µM unless noted
# [16] = tested on: KM12 colon; settings: 10 µM unless noted
# [17] = tested on: MDA-MB-435 melanoma; settings: 10 µM unless noted
structure (smiles),measurement,setting,value
Cc1cc(Cl)c2c(Cl)ccc(Cl)c2n1,growth,[1],107% (inactive)
same,growth,[2],103% (inactive)
same,growth,[3],101% (inactive)
same,growth,[4],128% (inactive)
same,growth,[5],97.7% (inactive)
same,growth,[6],111% (inactive)
same,growth,[7],105% (inactive)
same,growth,[8],119% (inactive)
same,growth,[9],114% (inactive)
same,growth,[10],103% (inactive)
same,growth,[11],100% (inactive)
same,growth,[12],114% (inactive)
same,growth,[13],99.3% (inactive)
same,growth,[14],100% (inactive)
same,growth,[15],116% (inactive)
same,growth,[16],108% (inactive)
COc1cc(NC(=O)COc2ccccc2)c(C(N)=O)cc1OC,growth,[1],9.18% (active)
same,growth,[2],34.2% (inactive)
same,growth,[3],48.8% (inactive)
same,growth,[4],93.9% (inactive)
same,growth,[5],30.4% (inactive)
same,growth,[6],43.9% (inactive)
same,growth,[7],6.16% (active)
same,growth,[8],29.6% (inactive)
same,growth,[9],10.2% (inactive)
same,growth,[11],59.5% (inactive)
same,growth,[17],-77.5% (active)
same,growth,[12],26.8% (inactive)
same,growth,[14],29.5% (inactive)
same,growth,[15],47.1% (inactive)
same,growth,[16],29.3% (inactive)
Nc1ccccc1-c1n[nH]c(=O)[nH]c1=O,growth,[1],105% (inactive)
same,growth,[2],105% (inactive)
same,growth,[3],109% (inactive)
same,growth,[4],94.3% (inactive)
same,growth,[5],108% (inactive)
same,growth,[6],108% (inactive)
same,growth,[7],118% (inactive)
same,growth,[9],102% (inactive)
same,growth,[10],114% (inactive)
same,growth,[11],111% (inactive)
same,growth,[17],100% (inactive)
same,growth,[12],101% (inactive)
same,growth,[13],102% (inactive)
same,growth,[14],93.3% (inactive)
same,growth,[15],101% (inactive)
same,growth,[16],107% (inactive)
CC(=O)OC(=C(C#N)C#N)c1nccnc1C(C)=O,growth,[13],106% [20 µM] (inactive) and 75.4% [20 µM] (inactive)
O=c1ccc2ccccc2o1,growth,[2],105% (inactive)
same,growth,[3],104% (inactive)
same,growth,[5],111% (inactive)
same,growth,[6],111% (inactive)
same,growth,[7],111% (inactive)
same,growth,[8],105% (inactive)
same,growth,[9],105% (inactive)
same,growth,[10],116% (inactive)
same,growth,[11],87.1% (inactive)
same,growth,[17],102% (inactive)
same,growth,[12],105% (inactive)
same,growth,[13],98.3% (inactive)
same,growth,[14],104% (inactive)
same,growth,[15],106% (inactive)
same,growth,[16],99.1% (inactive)
C1CCC([PH+](C2CCCCC2)C2CCCCC2[PH+](C2CCCCC2)C2CCCCC2)CC1.O=C(C1[CH-]CCCC1)C1CCCC[N-]1.[Au] (stereo unspecified),growth,[4],18.2% (inactive)
same,growth,[8],13.8% (inactive)
same,growth,[9],17.2% (inactive)
same,growth,[10],10.3% (inactive)
COc1cc([N+](=O)[O-])c(OC)c2c(Nc3ccc(S(=O)(=O)O)c4cc(S(=O)(=O)O)cc(S(=O)(=O)O)c34)cc(C)nc12,growth,[13],-88.5% [100 µM] (active) and -100% [100 µM] (active)
N#Cc1sc2nc(/C=C3/C=CC=CC3=O)c(O)n2c1N,growth,[13],30.3% [100 µM] (inactive) and 3.44% [100 µM] (active)
NC(=O)c1c(Br)c(Br)c(Br)c(Br)c1C(=O)O (tested in a mixture with another compound),growth,[4],94.3% (inactive)
CCC(C)[C@H]1O[C@]2(CC[C@@H]1C)C[C@@H]1C[C@@H](C/C=C(\C)[C@@H](OC3C[C@H](OC)C(O[C@H]4C[C@H](OC)[C@@H](O)[C@H](C)O4)[C@H](C)O3)[C@@H](C)/C=C/C=C3\CO[C@@H]4[C@H](O)C(C)=C[C@@H](C(=O)O1)[C@]34O)O2 (stereo partly specified),growth,[2],42.4% (inactive)
same,growth,[3],24.4% (inactive)
same,growth,[5],50.8% (inactive)
same,growth,[6],27.3% (inactive)
same,growth,[7],-26.5% (active)
same,growth,[8],26% (inactive)
same,growth,[9],7.07% (active)
same,growth,[10],18.1% (inactive)
same,growth,[11],-26.3% (active)
same,growth,[17],3.2% (active)
same,growth,[12],18.5% (inactive)
same,growth,[13],6.74% (active)
same,growth,[14],-89.2% (active)
same,growth,[15],-82.3% (active)
same,growth,[16],-11.8% (active)
C=C1C(=O)OC2/C=C(\CO)C(OC(C)=O)CC(O)/C(C)=C/C(OC(=O)C(C)CC)C12 (stereo unspecified),growth,[13],-87% [100 µM] (active) and -86.7% [100 µM] (active)
O=c1[nH]c(=O)n(C2CC(O)C(CO)O2)cc1Br (stereo unspecified),growth,[13],29% [100 µM] (inactive) and -14.9% [100 µM] (active)
O=C(N/N=C(\CS(=O)(=O)c1ccccc1)c1cc2cc(Br)ccc2oc1=O)c1ccccc1,growth,[1],121% (inactive)
same,growth,[2],101% (inactive)
same,growth,[3],94.1% (inactive)
same,growth,[6],110% (inactive)
same,growth,[7],108% (inactive)
same,growth,[8],99.4% (inactive)
same,growth,[9],105% (inactive)
same,growth,[10],94.1% (inactive)
same,growth,[11],102% (inactive)
same,growth,[17],100% (inactive)
same,growth,[12],102% (inactive)
same,growth,[13],98.2% (inactive)
same,growth,[14],104% (inactive)
same,growth,[15],103% (inactive)
same,growth,[16],105% (inactive)
CC1=CCC2C3(C)CCC2(C(C)C)C1C3 (stereo unspecified) (tested in a mixture with another compound),growth,[13],-76.9% [100 µM] (active) and -91.7% [100 µM] (active)
CCCCCCCCCc1cc(=O)c2c(O)cc(O)cc2o1,growth,[13],-86.1% [100 µM] (active) and -45.1% [100 µM] (active)
O=C1c2c(c3c4cc(Br)ccc4[nH]c3c3ccc4ccccc4c23)C(=O)N1O,growth,[1],58.9% (inactive)
same,growth,[2],84.1% (inactive)
same,growth,[3],111% (inactive)
same,growth,[6],70.2% (inactive)
same,growth,[7],107% (inactive)
same,growth,[8],117% (inactive)
same,growth,[9],98.1% (inactive)
same,growth,[10],69.3% (inactive)
same,growth,[11],93.4% (inactive)
same,growth,[17],94.6% (inactive)
same,growth,[12],68.8% (inactive)
same,growth,[13],43.3% (inactive)
same,growth,[14],83.6% (inactive)
same,growth,[15],95.1% (inactive)
same,growth,[16],87.5% (inactive)
Clc1cccc(Cl)c1Nc1ccc2nnc(-c3ccncc3)n2n1,growth,[1],93.3% (inactive)
same,growth,[2],97.6% (inactive)
same,growth,[3],102% (inactive)
same,growth,[5],109% (inactive)
same,growth,[6],93.8% (inactive)
same,growth,[7],110% (inactive)
same,growth,[8],103% (inactive)
same,growth,[9],101% (inactive)
same,growth,[10],91.3% (inactive)
same,growth,[11],114% (inactive)
same,growth,[17],104% (inactive)
same,growth,[12],102% (inactive)
same,growth,[13],95.2% (inactive)
same,growth,[14],98.9% (inactive)
same,growth,[15],97.1% (inactive)
same,growth,[16],112% (inactive)
CCOC(=O)CCCOc1cc(-c2ccccc2F)nc2cc3c(cc12)OCO3,growth,[13],14.3% [100 µM] (inactive) and -100% [100 µM] (active)
Nc1cc2c3c(cccc3c1)C(=O)N(c1ccc(OCCN3CCCCC3)cc1)C2=O,growth,[13],-95.1% [100 µM] (active) and -100% [100 µM] (active)
Cc1ccc(NC(=S)C#N)c(C)c1,growth,[13],48.6% [100 µM] (inactive) and -77.7% [100 µM] (active)
N#Cc1c(=N)cc2c3ccccc3oc3c(C#N)c(N)[nH]c1c32,growth,[13],74.3% [100 µM] (inactive) and 24.3% [100 µM] (inactive)
O=C(O)c1cnccc1-c1cc(=O)[nH]n1-c1ccccc1,growth,[13],29.1% [100 µM] (inactive) and 3.22% [100 µM] (active)
COc1cc(/C=N/NC(=O)c2cnn3c2NC(c2ccccc2)C3)ccc1OC1CCCC1 (stereo unspecified),growth,[1],17.9% (inactive)
same,growth,[2],49.1% (inactive)
same,growth,[3],59.7% (inactive)
same,growth,[4],44.6% (inactive)
same,growth,[6],42.6% (inactive)
same,growth,[7],-32.9% (active)
same,growth,[8],-18% (active)
same,growth,[9],14% (inactive)
same,growth,[11],16.8% (inactive)
same,growth,[17],0.812% (active)
same,growth,[12],18.3% (inactive)
same,growth,[13],16.8% (inactive)
same,growth,[14],18.9% (inactive)
same,growth,[15],63.8% (inactive)
same,growth,[16],18.1% (inactive)
O=C(COc1ccc(/C=C2\CSc3ccccc3C2=O)cc1)c1ccc(Cl)cc1,growth,[1],95.8% (inactive)
same,growth,[2],110% (inactive)
same,growth,[4],107% (inactive)
same,growth,[5],107% (inactive)
same,growth,[7],96% (inactive)
same,growth,[8],109% (inactive)
same,growth,[10],94.8% (inactive)
same,growth,[11],110% (inactive)
same,growth,[17],95.6% (inactive)
same,growth,[12],115% (inactive)
same,growth,[13],114% (inactive)
same,growth,[14],94.1% (inactive)
same,growth,[16],106% (inactive)
COc1ccc(/C=N/OCC(O)CN2CCC(O)CC2)cc1OC1CCCC1 (stereo unspecified),growth,[1],110% (inactive)
same,growth,[2],109% (inactive)
same,growth,[3],101% (inactive)
same,growth,[4],100% (inactive)
same,growth,[6],107% (inactive)
same,growth,[7],114% (inactive)
same,growth,[9],104% (inactive)
same,growth,[11],88.7% (inactive)
same,growth,[17],102% (inactive)
same,growth,[12],104% (inactive)
same,growth,[13],94.7% (inactive)
same,growth,[14],89.6% (inactive)
same,growth,[15],101% (inactive)
same,growth,[16],109% (inactive)
CCOC(=O)c1[nH]c2cc(Cl)ccc2c1[C@@H](C(=O)NC(C)(C)C)N(CC)C(=O)CCCCC#Cc1cccc2c1CN(C1CCC(=O)NC1=O)C2=O (stereo partly specified),growth,[1],7.28% (active)
same,growth,[2],10.9% (inactive)
same,growth,[3],39.6% (inactive)
same,growth,[4],13.2% (inactive)
same,growth,[6],8.84% (active)
same,growth,[7],8.96% (active)
same,growth,[8],-12.6% (active)
same,growth,[9],16.8% (inactive)
same,growth,[11],3.98% (active)
same,growth,[17],18.1% (inactive)
same,growth,[12],22.2% (inactive)
same,growth,[13],12.5% (inactive)
same,growth,[14],24.6% (inactive)
same,growth,[15],6.54% (active)
same,growth,[16],10.3% (inactive)
CCCCOC(=O)C1OC(Oc2ccc3c(C)cc(=O)oc3c2)[C@@H](OC(C)=O)C(OC(C)=O)C1OC(C)=O (stereo partly specified),growth,[1],97.9% (inactive)
same,growth,[2],104% (inactive)
same,growth,[3],97.8% (inactive)
same,growth,[4],101% (inactive)
same,growth,[6],101% (inactive)
same,growth,[7],108% (inactive)
same,growth,[8],101% (inactive)
same,growth,[9],99.9% (inactive)
same,growth,[11],103% (inactive)
same,growth,[17],101% (inactive)
same,growth,[12],102% (inactive)
same,growth,[14],88.1% (inactive)
same,growth,[15],109% (inactive)
same,growth,[16],99.4% (inactive)
COC(=O)c1c2c(c(C)[n+]([O-])c1C)C(=O)C=C(NCc1cccc(Cl)c1)C2=O,growth,[1],-31.9% (active)
same,growth,[2],-14.4% (active)
same,growth,[3],-87.2% (active)
same,growth,[6],-53.9% (active)
same,growth,[7],-35.7% (active)
same,growth,[8],-23.2% (active)
same,growth,[9],-12.7% (active)
same,growth,[10],-37.6% (active)
same,growth,[11],-82.3% (active)
same,growth,[17],-92.1% (active)
same,growth,[12],-31.4% (active)
same,growth,[13],-61.3% (active)
same,growth,[14],-13.7% (active)
same,growth,[15],-38.3% (active)
same,growth,[16],0.497% (active)

# From PubChem BioAssay (NCI)
